High-throughput results as filed in PubChem BioAssay.
D2 ag-1 – Beta-Arrestin HTS for Positive Allosteric Modulators of the Human D2 Dopamine Receptor: Agonists. D(2) dopamine receptor (Homo sapiens), P14416. DiscoveRx PathHunter D2 beta-arrestin, luminescence, 90 min; 100% = 57 uM dopamine signal. activation, % (test concentration not listed). 360,000 compounds, 0.084% hits. AID 624465, 2012; in the data active = activation above about 40%; inconclusive = between about 15% and that limit
Target sequence (P14416 whole entry, looked up): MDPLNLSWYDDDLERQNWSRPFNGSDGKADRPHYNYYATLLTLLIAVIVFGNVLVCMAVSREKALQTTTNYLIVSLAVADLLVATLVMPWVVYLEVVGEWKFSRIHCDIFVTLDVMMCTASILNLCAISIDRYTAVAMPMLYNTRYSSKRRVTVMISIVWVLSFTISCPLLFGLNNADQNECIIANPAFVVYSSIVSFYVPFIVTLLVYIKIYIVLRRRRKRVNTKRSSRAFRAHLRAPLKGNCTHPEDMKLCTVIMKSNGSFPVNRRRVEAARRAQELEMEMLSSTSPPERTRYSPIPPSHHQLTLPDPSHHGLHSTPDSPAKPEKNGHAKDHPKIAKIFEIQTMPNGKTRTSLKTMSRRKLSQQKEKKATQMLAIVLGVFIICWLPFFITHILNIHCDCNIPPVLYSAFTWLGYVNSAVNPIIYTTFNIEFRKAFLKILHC
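DiscoveRx PathHunter D2 beta-arrestin cells (2,100/well) attached overnight, then compound-stimulated 90 min at 37 C in HBSS/10 mM HEPES/0.1% Tween-20 buffer; beta-galactosidase complementation read by luminescence after 1 h at ambient temperature. Dopamine 57 uM final (EC100) as control.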
D2 ag-2 – HTS Assay for Allosteric Agonists of the Human D2 Dopamine Receptor: Primary Screen for Agonists | D(2) dopamine receptor (Homo sapiens), P14416 | HEK293 T-REx D2 cells, calcium flux agonist mode | activation, % at 2 µM | 340,000 compounds, 0.53% hits | AID 485358, 2010;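 active = activation over 3 SD above normal in the single-dose calcium agonist read, cut at about 30% in these data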; note: 0% is about no effect
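Calcium-flux readout, 1 cycle/sec over 180 s following compound pin transfer, in inducible HEK293 Trex D2 cells (force-coupled); dopamine controls included. Positive calcium responses during this window marked compounds as potential agonists.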
D2 antag – HTS Assay for Allosteric Antagonists of the Human D2 Dopamine Receptor: Primary Screen for Antagonists | inhibition, % at 10 µM | 340,000 compounds, 2% hits | AID 485344, 2010 | HEK293 TREx D2 cells, calcium flux, dopamine EC80; in the data active = inhibition above about 30%; inactive = below that, where a call was filed; note: 0% is about no effect
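HEK293 T-REx D2 cells, tet-induced, calcium dye no-wash. Cpd pintool add, 180 s kinetic, then EC80 DA, 180 s kinetic. Ca flux read.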
D2 PAM-1 – HTS Assay for Positive Allosteric Modulators of the Human D2 Dopamine Receptor: Primary Screen for Potentiators | HEK293 T-REx D2, calcium flux, EC20 dopamine potentiation | potentiation, % at 10 µM | 340,000 compounds, 0.34% hits;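 active = potentiation over 3 SD above the plate norm, cut at about 30% in these data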; note: 0% is about no effect
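Tetracycline-induced HEK293 T-REx cells force-coupled to calcium signalling expressed D2; compounds were pin-added after a 10 s baseline, read kinetically 180 s, then an EC20 dopamine challenge followed with a further 180 s calcium read.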
D2 PAM-2 – Beta-Arrestin HTS for Positive Allosteric Modulators of the Human D2 Dopamine Receptor: Potentiators; DiscoveRx D2 beta-arrestin cells, luminescence, 90 min; 100% = 57 uM dopamine signal; potentiation, % (no concentration beside the values); 360,000 compounds, 0.23% hits; AID 624464, 2012; in the data active = potentiation above about 50%; inconclusive = mostly about 30% to 49%
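PathHunter D2 cells, attached overnight at 37 deg C, received compound in DMSO plus dopamine at EC20 (50 nM final) for 90 min at 37 deg C. Beta-arrestin recruitment was read as luminescence after 1 h with detection reagent at ambient temperature.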
An asterisk follows results filed as active; ? = inconclusive; nt = not tested or not shown. This is a sample that favours compounds with a hit; in the whole collection about 2.4% have one here.

SMILES	D2 ag-1	D2 ag-2	D2 antag	D2 PAM-1	D2 PAM-2
CCOC(=O)c1c(C)[nH]c(C)c1S(=O)(=O)NCC1CCN(Cc2cccc(F)c2)CC1	-1	1	74*	-30	-22
CCOc1ccc(N2CC(NC(=O)C(=O)c3c[nH]c4ccccc34)CC2=O)cc1 (configuration not stated)	nt	0	nt	0	nt
NC(=O)c1cc2ccccc2o/c1=N/NC(=O)c1cccc(Cl)c1	-4	-1	49*	5	2
Clc1ccc(CN2CCC(Cc3ccccc3)CC2)cc1	-1	-1	48*	-33	-41
O=C(CN1CCc2ccccc2C1)N1CCN(S(=O)(=O)c2ccccc2)CC1	6	35*	7	-11	-5
CC(=O)Nc1nnc(SCc2cc(=O)c3cccc(Cl)c3[nH]2)s1	nt	1	nt	1	nt
Cc1nn(CC(C)C(=O)N2CCN(S(=O)(=O)c3ccc(Cl)cc3)CC2)c(C)c1C (configuration not stated)	-4	2	32*	-16	-3
COc1ccc(-c2onc3ccc(Cl)cc23)cc1	13	1	5	-3	104*
COc1ccc(NC(=O)c2cc3cc(C)ccc3n2C)c(OC)c1	1	0	34*	0	-6
CCOC(=O)C1CCCN(Cc2ccc(-c3ccccc3)cc2)C1 (configuration not stated)	-3	2	58*	-16	-80
CCOc1ccc(Oc2c(C)oc3cc(O)ccc3c2=O)cc1	2	1	-7	-2	-1
COc1ccccc1NC(=O)Nc1ccc(-n2ccc(C(F)(F)F)n2)cc1	1	1	71*	-14	-14
Cc1ccc(/C=[N+](\[O-])c2ccc(N(C)C)cc2)c2nsnc12	3	9	48*	-4	8
Cc1ccc(C(=O)Nc2ccccc2)cc1S(=O)(=O)N1CCN(C)CC1	2	1	35*	-3	-2
COc1ccc2[nH]c(C(=O)Nc3ccc(C)c(F)c3)cc2c1	-1	-1	-15	12	-3
CCOC(=O)c1c(NC(=O)CSc2ncn[nH]2)sc(C(=O)NC)c1C	2	0	-11	-14	-8
COC(=O)c1sc2cccc(F)c2c1S(=O)(=O)NCc1ccc(F)cc1	nt	0	nt	9	nt
COc1ccc(-n2c(SCC(=O)Nc3nnc(C)s3)nc3c([nH]c4ccccc43)c2=O)cc1	nt	0	nt	-5	nt
O=C(NCc1ccccc1)C(c1cccnc1)N(C(=O)c1ccccn1)c1ccccc1F (configuration not stated)	-5	-1	-1	1	-6
Cc1nn(C)c2c1c(-c1ccccc1)cc(=O)n2Cc1ccccc1C#N	nt	-1	nt	-3	nt
CCN(C(=O)c1c(OC)cccc1OC)c1nnc(-c2cccnc2)s1	1	0	-13	52*	0
CCC(NS(=O)(=O)c1ccc(C)cc1)C(=O)N1CCC2(O)CCCCC2C1 (configuration not stated)	0	0	9	39*	-1
COc1ccc(CC(=O)NC2CC(=O)N(c3cccc(F)c3)C2)cc1 (configuration not stated)	nt	0	nt	-1	nt
O=C(C1CCN(S(=O)(=O)c2ccccc2)CC1)N1CCN(c2ccccc2F)CC1	-2	-1	32*	10	-3
NC(=O)c1ccc(N=Cc2c(O)ccc3ccccc23)cc1	-2	nt	nt	nt	0
CCC(=O)NCCn1c(C)cc2ccccc21	0	1	-14	9	-3
CC(C)NC[C@H](O)c1ccc(O)c(O)c1	-4	5	12	9	-5
